The nature of experiment [1]: Nuclear factor erythroid 2-related factor 2/antioxidant responsive element (Nrf2/ARE) small molecule agonists: qHTS cell viability counter screen in human keratinocytes (AID 1919968; active = well fitted curve in the direction sought with a large enough effect in the repeat runs; an effect the other way counts as inactive or inconclusive; note: nearly all actives have a fitted effect of over 55% in size). The procedure, abridged: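 KeratinoSens HaCaT cells, 1,500/well, preincubated 5 h, then exposed to compounds in DMSO for 23 h at 37 C/5% CO2. Viability read as CellTiter-Fluor fluorescence after 1 h, in the same wells as the ARE-luciferase read.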

The nature of experiment [2]: Nuclear factor erythroid 2-related factor 2/antioxidant responsive element (Nrf2/ARE) small molecule agonists: luciferase reporter gene qHTS assay in human keratinocytes (AID 1919969). Note: nearly all actives have a fitted effect of over 35% in size. Note: potency is the fitted concentration of half-maximal effect.
Experiment [3] has as its target Gonadotropin-releasing hormone receptor (Homo sapiens) (UniProt P30968). Nature of the experiment: Human gonadotropin-releasing hormone receptor (GnRHR) small molecule agonists, calcium flux assay in GnRHR-HEK293 cells (AID 1920063). Note: nearly all actives have a fitted effect of over 35% in size. The procedure, abridged:
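HEK293 cells stably expressing human GnRHR were dye-loaded for 1 h at 37 C. Compound was added in agonist mode and fluorescence (Ex/Em 480/540) recorded kinetically for 3 min. Fifteen concentrations, triplicates.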
Background: A change in cytosolic calcium serves as a functional read-out for many receptors and channels.

Experiment [4] deals with KiSS-1 receptor (Homo sapiens) (UniProt Q969F8). As to the kind of experiment: Human kisspeptin (KISS1R) small molecule agonists, calcium flux assay in KISS1R-HEK293 cells (AID 1920064; active = well fitted curve in the direction sought with a large enough effect in the repeat runs; an effect the other way counts as inactive or inconclusive). Put shortly:
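HEK293 cells stably expressing human KISS1R were loaded with calcium dye for 1 h at 37 C, then given compound; fluorescence (Ex/Em 480/540) was read kinetically for 3 min. Fifteen concentrations, triplicate.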

The nature of experiment [5]: G protein-coupled receptor (GPCR) small molecule agonists, calcium flux assay: HEK293 wild type cell line counter screen (AID 1920065). Put shortly:
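Wild-type HEK293 cells plated 18 h, loaded with calcium dye 1 h at 37 C, then compounds added in agonist mode (ATP as positive control). Kinetic fluorescence Ex/Em 480/540 recorded 3 min at 1 sec intervals; 15 concentrations, triplicate.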

A short description of experiment [6]: p53 small molecule agonists, cell-based qHTS assay with human liver microsomes (AID 1963577). The procedure, abridged: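 Fluorescence of the beta-lactamase reporter in p53RE-bla cells, detected with LiveBLAzer substrate (2 h, room temperature, dark), served as the read-out after 16 h compound exposure at 37 C with human liver microsomes and NADPH, each 0.5 mg/mL final.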
Background: In qHTS, concentration-response curves come from the screen itself.

Experiment [7] can be described thus: p53 small molecule agonists, cell-based qHTS assay with rat liver microsomes (AID 1963578). The procedure, abridged: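 Cells carrying a p53 response element–beta-lactamase reporter were plated and rested 5 h, then dosed with compound in DMSO plus rat liver microsomes and NADPH, each at 0.5 mg/mL final. After 16 h at 37 C, LiveBLAzer substrate was added for 2 h.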

The nature of experiment [8]: p53 small molecule agonists, cell-based qHTS assay with rat liver microsomes: qHTS cell viability counter screen (AID 1963580). Note: nearly all actives have a fitted effect of over 45% in size. The procedure, abridged: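 p53RE-bla HCT-116 cells (4,000/well) rested 5 h at 37 C, then given Tox21 compounds in DMSO with rat liver microsomes (0.5 mg/mL final) plus NADPH (0.5 mg/mL final) for 16 h at 37 C. Viability read by CellTiter-Glo luminescence after 30 min at room temperature.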

A short description of experiment [9]: p53 small molecule agonists, cell-based qHTS assay: qHTS cell viability counter screen (AID 1963581). Note: nearly all actives have a fitted effect of over 45% in size. Put shortly: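 p53RE-bla HCT-116 cells, compounds added 5 h after plating and incubated 16 h at 37 C. Cytotoxicity measured in the same wells as intracellular ATP by CellTiter-Glo luminescence after 30 min at room temperature.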
Experiment [10] can be described thus: p53 small molecule agonists, cell-based qHTS assay (AID 1963582; active = well fitted activation curve with a large enough effect in the signal ratio in the repeat runs, not every such curve was filed as active; the % refers to the signal ratio). The procedure, abridged: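 p53RE-bla reporter cells, compounds added in DMSO after 5 h plating, incubated 16 h at 37 C. Beta-lactamase read via 2 h room-temperature LiveBLAzer B/G FRET substrate, fluorescence intensity.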
Experiment [11] has as its target 5-hydroxytryptamine receptor 2A (Homo sapiens) (UniProt P28223). As to the kind of experiment: 5-hydroxytryptamine receptor 2A (HTR2A) small molecule antagonists, cell-based qHTS assay (AID 1963586). Note: nearly all actives have a fitted effect of over 45% in size. The procedure, abridged:
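Antagonist-mode intracellular calcium assay: DOI (4 nM) added after 5 min compound pre-incubation at room temperature to dye-loaded HTR2A-CHO cells. Fluorescence followed for 3 min, sampled every second.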

The target is the same in experiment [12]. As to the kind of experiment: 5-hydroxytryptamine receptor 2A (HTR2A) small molecule agonists, cell-based qHTS assay (AID 1963587). Note: nearly all actives have a fitted effect of over 30% in size. The procedure, abridged:
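HTR2A-CHO cells, plated 18 h at 37 C/5% CO2, dye-loaded 1 h at 37 C; compounds in DMSO added by pin tool (agonist mode). Intracellular calcium flux read as kinetic fluorescence on FDSS over 2 min at 1 s intervals.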

Experiment [13] has as its target Muscarinic acetylcholine receptor M1 (Homo sapiens) (UniProt P11229). Nature of the experiment: Cholinergic receptor muscarinic 1 (CHRM1) small molecule antagonists, cell-based qHTS assay (AID 1963588). Note: nearly all actives have a fitted effect of over 40% in size. Put shortly:
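CHRM1-CHO calcium-flux assay, antagonist mode. Cells were seeded 18 h, dye-loaded 1 h at 37 C and given compound for 5 min at RT, then acetylcholine was added at 50nM. FDSS fluorescence was read 3 min; 15 concentrations, three runs.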

Experiment [14] has the same target. As to the kind of experiment: Cholinergic receptor muscarinic 1 (CHRM1) small molecule agonists, cell-based qHTS assay (AID 1963589). Note: nearly all actives have a fitted effect of over 35% in size. Put shortly:
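CHO cells stably expressing human CHRM1 were loaded with calcium dye for 1 h at 37 C, then compound was added in agonist mode. Intracellular calcium fluorescence was followed kinetically at 1 s intervals. Fifteen concentrations were tested in three independent runs.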

Experiment [15] is described as follows: cAMP Responsive Elements (CRE) small molecule agonists, cell-based qHTS assay (AID 1963590). The procedure, abridged: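 CRE-bla HEK 293T cells, 2,000/well in DMEM with 10% dialyzed FBS and 25 mM HEPES, pre-incubated 18 h at 37 C, then exposed to compound 3 h at 37 C. Beta-lactamase reporter read with LiveBLAzer B/G FRET substrate after 2 h at room temperature.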

A short description of experiment [16]: cAMP Responsive Elements (CRE) small molecule antagonists, cell-based qHTS assay (AID 1963591; active = well fitted inhibition curve with a large enough effect in the signal ratio in the repeat runs, not every such curve was filed as active; the % refers to the signal ratio). The procedure, abridged: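 CRE-bla HEK293T cells plated 18 h, then given compound plus NKH477 at 0.25 uM final for 3 h at 37C. Beta-lactamase reporter read with LiveBLAzer B/G FRET substrate after 2 h at room temperature.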
Experiment [17] deals with Beta-2 adrenergic receptor (Homo sapiens) (UniProt P07550). Nature of the experiment: Adrenergic beta2 receptor (ADRB2) small molecule antagonists, cell-based qHTS assay (AID 1963592). Note: series mostly up to about 92 µM; nearly all actives have a fitted effect of over 50% in size. The procedure, abridged: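 Cells (CHO, stable ADRB2 overexpression) incubated 18-20hr at 37C; compounds added from DMSO; agonist mix (1nM isoproterenol, 100uM IBMX, 25uM Ro-20-1724) added; 0.5hr RT; d2-cAMP and anti-cAMP-cryptate added; 1hr RT; 665/615 nm read.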
Sequence of Beta-2 adrenergic receptor (Homo sapiens) (P07550 whole entry, looked up): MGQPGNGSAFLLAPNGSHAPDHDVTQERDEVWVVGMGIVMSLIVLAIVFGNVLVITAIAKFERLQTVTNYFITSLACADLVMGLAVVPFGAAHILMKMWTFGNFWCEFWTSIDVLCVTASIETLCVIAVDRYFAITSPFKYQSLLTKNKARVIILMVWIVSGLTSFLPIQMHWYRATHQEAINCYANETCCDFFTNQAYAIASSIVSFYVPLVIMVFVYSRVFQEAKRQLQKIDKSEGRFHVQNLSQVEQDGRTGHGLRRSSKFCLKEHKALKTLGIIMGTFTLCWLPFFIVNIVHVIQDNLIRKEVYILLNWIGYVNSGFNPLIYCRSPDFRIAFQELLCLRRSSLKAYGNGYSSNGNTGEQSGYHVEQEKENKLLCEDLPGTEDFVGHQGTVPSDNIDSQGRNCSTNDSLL

Experiment [18] addresses D(2) dopamine receptor (Homo sapiens) (UniProt P14416). As to the kind of experiment: Dopamine D2 receptor (DRD2) small molecule agonists, cell-based qHTS assay (AID 1963594). Note: nearly all actives have a fitted effect of over 35% in size. Put shortly:
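HEK293 cells stably expressing DRD2 were cultured 24 h at 37 C, then given Ro20-1724 (0.1 mM final) and compounds for 10 min at room temperature. NKH477 (200nM) was then added for 30 min. cAMP was read by HTRF.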

Experiment [19] has the same target. Nature of the experiment: Dopamine D2 receptor (DRD2) small molecule antagonists, cell-based qHTS assay (AID 1963595; active = well fitted inhibition curve with a large enough effect in the signal ratio in the repeat runs, with a control signal flat; the % refers to the signal ratio). Put shortly: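 In this cell-based antagonist screen, compounds act for 10 min at room temperature before a 30 min challenge with 12 nM quinpirole and 200 nM NKH477. cAMP is quantified by HTRF competition in DRD2-HEK293 cells containing 0.1 mM Ro20-1724.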

Experimental findings from PubChem BioAssay (Tox21) are described below.

A number with no mark means an inactive call. Records with an inconclusive call do not appear. Activity calls are given as the source filed them. Unless noted, calls come from the whole dose curve.

Sequence of D(2) dopamine receptor (Homo sapiens) (P14416 whole entry, looked up): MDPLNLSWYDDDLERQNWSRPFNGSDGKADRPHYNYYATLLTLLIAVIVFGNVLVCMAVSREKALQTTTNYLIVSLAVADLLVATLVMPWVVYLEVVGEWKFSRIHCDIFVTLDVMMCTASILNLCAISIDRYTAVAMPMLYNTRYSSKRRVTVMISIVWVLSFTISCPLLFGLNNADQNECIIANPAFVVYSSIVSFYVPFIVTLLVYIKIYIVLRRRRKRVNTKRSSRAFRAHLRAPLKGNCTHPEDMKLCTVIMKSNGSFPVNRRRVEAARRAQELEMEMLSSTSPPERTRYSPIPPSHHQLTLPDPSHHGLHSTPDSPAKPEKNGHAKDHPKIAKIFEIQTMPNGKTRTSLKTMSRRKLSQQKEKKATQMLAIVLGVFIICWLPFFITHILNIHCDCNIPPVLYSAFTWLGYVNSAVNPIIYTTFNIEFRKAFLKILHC
Sequence of Muscarinic acetylcholine receptor M1 (Homo sapiens) (P11229 whole entry, looked up): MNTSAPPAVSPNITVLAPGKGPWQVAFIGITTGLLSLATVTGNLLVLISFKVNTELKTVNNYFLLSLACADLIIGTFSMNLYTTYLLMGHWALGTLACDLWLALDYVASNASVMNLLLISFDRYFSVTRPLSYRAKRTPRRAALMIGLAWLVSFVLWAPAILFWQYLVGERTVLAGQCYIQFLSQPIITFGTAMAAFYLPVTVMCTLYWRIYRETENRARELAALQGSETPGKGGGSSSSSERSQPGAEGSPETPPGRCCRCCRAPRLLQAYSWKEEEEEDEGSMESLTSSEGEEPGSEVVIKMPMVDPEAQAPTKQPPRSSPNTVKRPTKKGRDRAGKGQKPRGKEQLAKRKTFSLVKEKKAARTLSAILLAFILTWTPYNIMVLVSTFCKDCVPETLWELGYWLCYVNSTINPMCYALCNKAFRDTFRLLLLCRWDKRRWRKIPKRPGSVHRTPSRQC
Sequence of KiSS-1 receptor (Homo sapiens) (Q969F8 whole entry, looked up): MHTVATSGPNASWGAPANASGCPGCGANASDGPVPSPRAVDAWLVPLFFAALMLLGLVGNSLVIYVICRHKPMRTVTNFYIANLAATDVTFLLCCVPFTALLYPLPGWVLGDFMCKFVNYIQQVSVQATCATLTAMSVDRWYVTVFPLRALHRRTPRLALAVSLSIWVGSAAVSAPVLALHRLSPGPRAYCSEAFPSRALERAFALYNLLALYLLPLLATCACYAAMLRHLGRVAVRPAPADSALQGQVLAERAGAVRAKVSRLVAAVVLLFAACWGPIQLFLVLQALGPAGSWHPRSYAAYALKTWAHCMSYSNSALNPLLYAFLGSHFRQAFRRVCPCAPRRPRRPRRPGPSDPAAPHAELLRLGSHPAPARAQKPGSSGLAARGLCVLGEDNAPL
Sequence of 5-hydroxytryptamine receptor 2A (Homo sapiens) (P28223 whole entry, looked up): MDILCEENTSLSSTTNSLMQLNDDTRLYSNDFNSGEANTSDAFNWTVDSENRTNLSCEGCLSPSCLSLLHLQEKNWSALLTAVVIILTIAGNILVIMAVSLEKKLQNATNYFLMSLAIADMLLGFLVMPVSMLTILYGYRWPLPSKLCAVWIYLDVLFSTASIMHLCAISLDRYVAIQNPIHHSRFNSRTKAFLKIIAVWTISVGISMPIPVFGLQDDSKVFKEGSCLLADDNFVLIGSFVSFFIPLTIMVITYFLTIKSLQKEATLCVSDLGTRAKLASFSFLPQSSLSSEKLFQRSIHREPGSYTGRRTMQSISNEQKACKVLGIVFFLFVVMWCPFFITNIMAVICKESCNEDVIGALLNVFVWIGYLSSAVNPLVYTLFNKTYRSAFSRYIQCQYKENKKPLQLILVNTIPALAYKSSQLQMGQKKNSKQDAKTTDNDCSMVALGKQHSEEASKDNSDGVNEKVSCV
Sequence of Gonadotropin-releasing hormone receptor (Homo sapiens) (P30968 whole entry, looked up): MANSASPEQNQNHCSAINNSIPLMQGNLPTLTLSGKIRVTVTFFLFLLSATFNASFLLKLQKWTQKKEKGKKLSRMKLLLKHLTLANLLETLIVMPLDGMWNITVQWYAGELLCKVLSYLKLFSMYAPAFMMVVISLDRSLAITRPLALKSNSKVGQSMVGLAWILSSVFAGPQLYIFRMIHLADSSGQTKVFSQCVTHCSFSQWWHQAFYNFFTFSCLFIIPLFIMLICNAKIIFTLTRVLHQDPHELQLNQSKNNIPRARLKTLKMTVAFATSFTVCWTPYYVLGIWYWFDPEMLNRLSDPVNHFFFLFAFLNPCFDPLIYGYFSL

Turning to `CCOC(=O)C(C)O` (centres undefined), the Potency result in experiment [1], in experiment [2], in experiment [3], in experiment [6], in [7] and in experiment [8] was “inactive” throughout. Further, the Potency entry in experiment [9], in experiment [10], in experiment [11], in experiment [12], in experiment [13] and in experiment [14] was “inactive” throughout. In addition, the Potency entry in experiment [15], in [16], in [17], in experiment [18] and in [19] was “inactive” each time. Moreover, the outcome in [4] and in experiment [5] was inactive.

With `Cn1c(=O)c2c(ncn2CC(=O)O)n(C)c1=O`, the Potency entry in [1], in experiment [2], in experiment [3], in experiment [6], in experiment [7] and in experiment [8] was “inactive” in each case. Moreover, the Potency entry in experiment [9], in experiment [10], in experiment [11], in experiment [12], in [13] and in [14] was “inactive” in each case. Besides, the Potency result in experiment [15], in [16], in experiment [17], in experiment [18] and in [19] was “inactive” each time. In addition, the outcome in experiment [4] and in [5] was inactive.

Turning to `COc1ccc2nc(SCc3ncc(C)c(OC)c3C)[nH]c2c1`, the Potency result in experiment [1], in [2], in experiment [3], in experiment [6], in experiment [7] and in experiment [8] was “inactive” throughout. Besides, the Potency entry in experiment [9], in [10], in experiment [11], in [12], in experiment [13] and in experiment [14] was “inactive” throughout. The Potency result in experiment [15], in experiment [17] and in [18] was “inactive” each time. Moreover, the result in experiment [4] and in [5] was inactive.

`O=C(O)CCCC[P+](c1ccccc1)(c1ccccc1)c1ccccc1`: the Potency entry in experiment [1], in [2], in experiment [3], in [6], in experiment [7] and in experiment [8] was “inactive” in each case. Further, the Potency result in [9], in experiment [10], in experiment [11], in experiment [12], in [13] and in experiment [14] was “inactive” each time. For the same compound, the Potency result in [15], in experiment [16], in experiment [17] and in experiment [18] was “inactive” throughout. For the same compound, the outcome in experiment [4] and in [5] was inactive.

Take `O=C(O)c1ccc(Cl)cc1Cl`: the Potency entry in experiment [1], in [2], in experiment [3], in [6], in experiment [7] and in experiment [8] was “inactive” throughout. Also, the Potency result in [9], in [10], in experiment [11], in experiment [12], in [13] and in experiment [14] was “inactive” each time. In addition, the Potency result in [15], in experiment [17], in experiment [18] and in [19] was “inactive” in each case. Besides, the outcome in [4] and in [5] was inactive.

With `CC(C)(C)c1n[nH]c(=S)n(N)c1=O`, the Potency result in experiment [1], in experiment [2], in [3], in [6], in experiment [7] and in experiment [8] was “inactive” throughout. The Potency result in experiment [9], in experiment [10], in experiment [11], in [12], in [13] and in experiment [14] was “inactive” in each case. Further, the Potency result in experiment [19] was “inactive”. Further, the result in experiment [4] and in experiment [5] was inactive.

With `O=C(Nc1ccccc1)c1ccccc1O`, the Potency entry in [1], in experiment [3], in [6], in experiment [7], in experiment [8] and in [9] was “inactive” each time. For the same compound, the Potency result in [10], in [11], in [12], in experiment [13], in [14] and in [15] was “inactive” throughout. Besides, the Potency entry in experiment [16], in [18] and in [19] was “inactive” each time. In addition, the Potency in experiment [2] is 61.1 µM (active). Further, the result in experiment [4] and in [5] was inactive.
